# Measured values taken from PubChem BioAssay AID1918969 (ICCB-Longwood Screening Facility, Harvard Medical School, 2023).
# Where “and” joins values, the source holds several entries; their conditions need not be identical. Equal entries are not always repeated. Hit rate of the full screen: of about 190,000 compounds, about 280 (0.15%) were called active. This is one part of a sample in which actives are shown more often than they occur. A number with no mark means an inactive call. Rule as the data show it: active = inhibition above about 27% (passing the limit was not always enough); inactive = the rest.
# Tested on: HCMV UL50-UL53 nuclear egress complex (human cytomegalovirus)
# Assay: inhibitors of HCMV UL50-UL53 interaction, biochemical, HTRF (AID 1918969)
# Settings: normalized percent inhibition, active compounds read high, concentration not given here
row,SMILES,inhibition
1,CN(C(=O)CSc1nc(-c2ccccc2)cc(-c2ccco2)c1C#N)c1ccccc1,-15.3%
2,CCOc1cccc(C(=O)Nc2ccccc2C(=O)OC)c1,9.1%
3,O=C(Nc1ccc2oc(-c3ccccc3Br)nc2c1)c1cccc([N+](=O)[O-])c1,7%
4,CC1(C)CC(=O)C2=C(C1)N(Cc1ccco1)C(=O)C2(NC(=O)c1cccs1)C(F)(F)F (stereo not drawn),-5.4%
5,O=C(O)CCCOc1ccc(Cl)cc1,-22.4%
6,COc1cc(C=C2C(=O)NC(=O)NC2=O)ccc1OCCOc1ccc([N+](=O)[O-])cc1,1.5%
7,CCc1nc(-c2cc(S(=O)(=O)N3CCCC(C(=O)Nc4ccc(C)c(F)c4)C3)c(C)s2)no1 (stereo not drawn),-9.2%
8,CCc1ccccc1N1CC(c2nc3ccccc3n2CCCCOc2ccccc2)CC1=O (stereo not drawn),74.6% (active)
9,O=S(=O)(Nc1ccc(-c2ccc(N3CCCCC3)nn2)cc1)c1ccc(F)cc1F,-38.3%
10,O=C(NCN1CCN(CNC(=O)c2ccccc2)CC1)c1ccccc1,-42.2%
11,Cc1noc(C)c1COc1ccc(C(=O)OCC(=O)Nc2sc3c(c2C(N)=O)CCC3)cc1,13.2%
12,CCOc1ccc(CN(C)C(=O)C2=NNC(=O)CC2)cc1,-31.5%
13,Cc1ccc(S(=O)(=O)C2(C(=O)N3CCc4ccccc43)CC2)cc1,1%
14,CCOC(=O)C1=C(C)N(c2ccc(OC)cc2)C(=O)/C1=C\c1ccco1,-53.1%
15,Cn1nccc1-c1nc(-c2cccc(NC(=O)Nc3ccccc3)c2)no1,-30%
16,O=C(CN1C(=O)c2ccccc2C1=O)Nc1ccc2c(c1)CCC(=O)N2,-46%
17,COc1ccc(C2CC2/C(C)=N/O)cc1 (stereo not drawn),-8.3%
18,O=C(Cc1csc(NC(=O)NC2CCCC2)n1)NCCc1c[nH]c2ccccc12,-1.1%
19,Nc1nc(Nc2ccccc2)sc1C(=O)c1ccc(Br)cc1,-4.3%
20,COc1ccc(NC(=O)CCCSc2nc3sc(C)c(C)c3c(=O)[nH]2)cc1,-2.2%
21,COc1nc(N)c(C#N)c(-c2ccccc2)c1C#N,5.4%
22,COc1cccc(NC(=O)c2c(-c3cccnc3)noc2C)c1,-15.4%
23,COc1ccc(C2CC(=O)C3=C(C2)NC(C)=C(C(=O)Nc2ccc(C)cc2)C3c2ccccc2)cc1OC (stereo not drawn),-11.7%
24,Clc1cccc(-c2cc(-c3nc(-c4ccccc4)no3)[nH]n2)c1,-20.2%

row,SMILES,inhibition
1,O=C(Nc1c[nH]c(=O)[nH]c1=O)c1ccco1,-1.3%
2,CCOC(=O)/C(C#N)=C/Nc1ccccc1,-4.4%
3,O=C(NC1CCCCC1)c1ccc(-n2ccc3ccccc32)s1,37.9% (active)
4,CCOC(=O)C(C(=O)c1ccccc1)C1(O)C(=O)c2ccccc2C1=O (stereo not drawn),94.1% (active)
5,CC(C(=O)OCc1ccc(F)cc1)N1C(=O)c2ccccc2C1=O (stereo not drawn),-2.6%
6,Cc1cc(C)cc(NC2=NS(=O)(=O)c3ccccc32)c1,7.9%
7,CCOc1ccc(NC(=O)CCCN2C(=O)/C(=C/c3ccc(Cl)cc3)SC2=S)cc1,-12.3%
8,CCn1c(=O)c(=O)n(CC)c2cc(N3CCCCC3)c(NC(=O)c3ccc(Cl)cc3)cc21,62.9% (active)
9,COc1ccc(OCC(=O)N2N=C(c3ccc(Cl)cc3)CC2c2ccco2)cc1 (stereo not drawn),-31.7%
10,O=C1CC(c2ccc(S(=O)(=O)N3CCCc4ccccc43)cc2)CN1 (stereo not drawn),-28.3%
11,CCOc1ccc(N2C(=O)N(CC(=O)N3CCCCC3C)c3ccccc3S2(=O)=O)cc1 (stereo not drawn),-6.7%
12,CCn1c(=O)c(=O)n(CC)c2cc(N3CCCCC3)c(NC(=O)c3ccccc3)cc21,-23.2%
13,O=c1c(-c2nnc3c(Cl)nc4ccccc4n23)coc2ccccc12,-9.1%
14,Cc1c(C(F)(F)F)nc(-c2ccc(CN(C)C)cc2)[nH]c1=O,-18.3%
15,COc1ccc(OC)c(NC(=O)c2cc3c([nH]c2=O)CC(C)(C)CC3=O)c1,3.5%
16,O=C(NCCO)c1ccc(C(=O)NCCO)cc1,-13.4%
17,CCCn1c2ccccc2n2cc(-c3ccc(F)cc3)nc12,-23.6%
18,S=C(c1ccncc1)N1CCOCC1,-13.4%
19,CCOc1cc(C=C2C(=O)NC(=O)NC2=O)ccc1OCCOc1ccc([N+](=O)[O-])cc1,-8.1%
20,O=C(NC1CCCC1)c1ccc(N2CCOc3ccccc32)s1,42.2% (active)
21,Nc1nnc2c([nH]c3ccccc32)c1-c1ccccc1,-61.1%
22,CCN(CC)c1nc(-c2ccccc2O)nc2ccccc12,-4.1%
23,CCOC(=O)c1noc2ncnc(N(CC)c3ccccc3)c12,-26.1%
24,Cn1c2c(c3cc(C4CCCCC4)ccc31)CCCCC2=O,1.4%

row,SMILES,inhibition
1,CCOC(=O)c1c(NC(=O)CSc2nccn2C)sc2c1CCC(C)C2 (stereo not drawn),-12.2%
2,NC(=O)c1ccc2c3c(cccc13)CC2,-30.8%
3,C=C(C)C1Cc2c(C)nn(S(=O)(=O)c3ccc(C)cc3)c2C1 (stereo not drawn),-7.3%
4,CC1=NOC(=O)C1C(c1cccc(Br)c1)c1c(C)[nH]n(-c2ccccc2)c1=O (stereo not drawn),59.5% (active)
5,Cc1c2cnn(CC(=O)NCc3ccco3)c(=O)c2c(C)n1Cc1ccccc1,-1.5%
6,CCc1nn(CC(=O)NCC2CCCO2)c(=O)c2cc3ccccc3n12 (stereo not drawn),-52.3%
7,COC(=O)c1cc(S(=O)(=O)N2CCc3ccccc3C2)c[nH]1,-4.8%
8,Cc1ccc2nsnc2c1S(=O)(=O)NCCc1c(C)[nH]c2ccccc12,-75.9%
9,CCOC(=O)N1CCCC1C(=O)O (stereo not drawn),-17.9%
10,COc1ccc(N(Cc2nc3ccccc3s2)S(=O)(=O)c2cccs2)cc1,-24.9%
11,CCCC(O)c1nc2ccccc2n1CCOc1ccccc1Cl (stereo not drawn),-14.3%
12,Cc1ccc(N2C(=O)/C(=C/c3ccc(OCC(=O)O)c(Br)c3)C(=O)NC2=S)cc1,-28.5%
13,C#CCN1C(=O)C(c2c(-c3ccc(Cl)cc3)[nH]c3c2c(=O)n(C)c(=O)n3C)c2ccccc21 (stereo not drawn),-14.2%
14,CCOC(=O)c1c(N)sc2c1CCC(Br)C2=O (stereo not drawn),-67.7%
15,Cc1c(C(=O)O)sc2ncnc(N3CCN(c4ccccn4)CC3)c12,-8.6%
16,CCOC(=O)C1(C2(O)C(=O)c3ccccc3C2=O)CCCC1=O (stereo not drawn),7.6%
17,COc1ccccc1N1CCN(C(=O)Cc2csc(NC(=O)Nc3ccccc3)n2)CC1,-7.3%
18,CCOc1cc(C=C2C(=O)NC(=O)NC2=O)ccc1OCCOCCOc1ccc(C)cc1,45.8% (active)
19,CCCc1oc2cc(O)ccc2c(=O)c1Oc1ccc(F)cc1,3.5%
20,O=C(NC1CCCC1)c1cc(-c2ccccc2)on1,-1.9%
21,CCN(CC)S(=O)(=O)c1ccc2c(c1)nc(CCC(=O)OCC#N)n2C,-6%
22,Cc1cc(NC(=O)c2ccc(N(C)C)cc2)no1,1.2%
23,CC1(C)Cc2cccc(Oc3ncnc4sccc34)c2O1,-13%
24,Cc1cc(C)c(C(N)=O)c(=O)[nH]1,-10.3%

row,SMILES,inhibition
1,CCCc1noc(-c2cc(S(N)(=O)=O)ccc2OC)n1,3.5%
2,C#CCn1c(O)c(N=NC(=O)c2cc(OC)c(OC)c(OC)c2)c2ccccc21,-43.6%
3,CC(Nc1nc(N2CCCC2)nc2ccccc12)c1ccccc1 (stereo not drawn),38.8% and -22.4%
4,Cc1nnc(NC(=O)Cn2cnc3oc(C)c(C)c3c2=O)s1,-21.8%
5,CCOC(=O)c1cccc(NC(=O)c2ccc(CN3CC(=O)N4CSCC4C3=O)cc2)c1 (stereo not drawn),-6.4%
6,CN(C)S(=O)(=O)c1ccc2nc(NC(=O)CN3C(=O)c4ccccc4C3=O)sc2c1,-36.1%
7,CC1CCN(C(=O)Cn2ncc3c4ccccc4n(Cc4ccccc4)c3c2=O)CC1,-7.3%
8,Cc1ccc(NC(=O)CCCc2nc3cccnc3n2CCC(C)C)cc1,-10.6%
9,O=C(Cc1nc2ccccc2n1C(F)F)c1ccccc1,-21.1%
10,CCN(C(=O)CSc1nnc(CN(c2ccc(F)cc2)S(C)(=O)=O)n1C)c1ccccc1,-23.6%
11,CC1CCN(S(=O)(=O)c2ccc3ncn(CC(=O)N4CCCCC4C)c(=O)c3c2)CC1 (stereo not drawn),3.7%
12,COc1ccc(NC(=O)CN2C(=O)C(C)(C)c3ccccc32)cc1,-13.1%
13,CCCC1O[C@@H]2CC3C4CCC5=CC(=O)C=CC5(C)C4[C@@H](O)CC3(C)[C@]2(C(=O)CO)O1 (stereo partly drawn),-70.7%
14,O=C(COC(=O)Cc1ccc(F)cc1)Nc1ccccc1,1.8%
15,Cc1cc(C)c2[nH]c(=O)c(CN(C(=O)Nc3ccccc3F)C3CC3)cc2c1,-21%
16,Cc1ccc(C2/C(=C(\O)c3ccccc3)C(=O)C(=O)N2CCN2CCOCC2)cc1 (stereo not drawn),0.4%
17,CCN(CC)c1ccc2cc(-c3csc(-c4nc(-c5cc6ccc(N(CC)CC)cc6oc5=O)cs4)n3)c(=O)oc2c1,-0.5%
18,O=C(NC1CCCC1)c1ccc(Br)s1,-3.7%
19,CCOC(C)=C(C#N)C#N,5.1%
20,O=C(NCc1cc2ccccc2s1)c1ccc(N2CCOCC2)nc1,-4.6%
21,COC(=O)c1sccc1NC(=O)Cn1c(=O)nc(-c2ccccc2F)c2cc(Cl)ccc21,-19.3%
